Records with an inconclusive call do not appear. The source made the active and inactive calls. Calls follow the shape of the dose curve; as a rule, active = well fitted activation curve with a large enough effect in the signal ratio in the repeat runs, with a control signal flat (not every such curve was filed as active); inconclusive = weak or mixed curves; inactive = flat fitted curve, though single readings scatter; the % refers to the signal ratio.
test: qHTS assay for small molecule activators of the heat shock response signaling pathway (AID 743210); settings: HeLa HSE-bla reporter, beta-lactamase ratio, 5 h; series mostly up to 62.6 µM
Excerpt: U.S. Tox21 Program National Center for Advancing Translational Sciences [NCATS] NIH Chemical Genomics Center [NCGC] U.S. Environmental Protection Agency [EPA] National Institutes of Environmental Health Sciences [NIEHS] National Toxicology Program [NTP] U.S. Food and Drug Administration [FDA] Tox21 Assay Overview: Various chemicals, environmental and physiological stress conditions may lead to the activation of heat shock response/ unfolded protein response (HSR/UPR). There are three heat shock transcription factors (HSFs) (HSF-1, -2, and -4) mediating transcriptional regulation of the human HSR. To identify the compounds that activate HSR signaling, HSE-bla HeLa cell line (Invitrogen, Carlsbad, CA, USA) containing a beta-lactamase reporter gene under the control of the heat shock response elements was used to screen the Tox21 10K compound library.
Tox21 Assay Protocol Summary: The CellSensor HSE-bla HeLa cells (Invitrogen, Carlsbad, CA, USA) were dispensed at 1500 cells/6uL/well into 1536-well black wall/clear bottom plates using a Multidrop combi (Thermo Fisher Scientific, Waltham, MA) dispenser. After the assay plates were incubated at 37 C and 5% CO2 overnight, 23 nL of compounds dissolved in DMSO, positive controls or DMSO only was transferred to the assay plate by a Pintool station (Kalypsys, San Diego, CA). The plates were incubated at 37 C for 5 h. After 1 uL of LiveBLAzerTM B/G FRET substrate was added using a Flying Reagent Dispenser (Beckman Coulter, Indianapolis, IN, USA), the plates were incubated at room temperature for 2.5 h, and fluorescence intensity was measured by an Envision plate reader (PerkinElmer, Shelton, CT).

Compound | outcome
CCCC[n+]1ccccc1C | inactive
COP(=O)(OC)C(O)C(Cl)(Cl)Cl (stereo not given) | inactive
CCn1cc[n+](C)c1C | inactive
CC[N+]1(C)CCCC1 | inactive
CCCCn1cc[n+](C)c1C | inactive
COCC(=O)N(c1c(C)cccc1C)C(C)C(=O)OC (stereo not given) | inactive
CCCCCCCCCCn1cc[n+](C)c1 | inactive
Cc1cc(Cl)ccc1OCC(=O)O | inactive
O=[N+]([O-])c1ccccc1O | inactive
CC(Cl)(Cl)C(=O)O | inactive
CCCn1cc[n+](C)c1 | inactive
O=C(O)CCl | inactive
CCCC[N+]1(C)CCCC1 | inactive
CCC[N+]1(C)CCCCC1 | inactive
CCNc1nc(Cl)nc(NCC)n1 | inactive
CCC[N+]1(C)CCCC1 | inactive
Nc1ccc(-c2ccc(N)cc2)cc1 | inactive
COc1ccccc1N | inactive
CCCC[n+]1cccc(C)c1 | inactive
CCCCCCCCCCCCCC[P+](CCCCCC)(CCCCCC)CCCCCC | inactive

Compound | outcome
CCC(=O)C(CC(C)N(C)C)(c1ccccc1)c1ccccc1 (stereo not given) | inactive
O=C(O)C(Cl)Cl | inactive
O=C(O)c1nc(Cl)ccc1Cl | inactive
Cc1cc(Cl)ccc1N | inactive
N#CS | inactive
CCOP(=S)(OCC)Oc1ccc2c(C)c(Cl)c(=O)oc2c1 | inactive
Nc1ccccc1 | inactive
O=C(O)C(Cl)(Cl)Cl | inactive
CCCCCCCCn1cc[n+](C)c1 | inactive
Cc1cc(-c2ccc(N)c(C)c2)ccc1N | inactive
C1CCC(NC2CCCCC2)CC1 | inactive
CNC | inactive
Oc1cccc2cccnc12 | inactive
Nc1ccc(Cl)cc1 | inactive
CC[N+](CC)(CC)CC | inactive
CCCCCCCCCCCCCCCCn1cc[n+](C)c1 | inactive
C[C@]12CCC(=O)C=C1CC[C@@H]1[C@@H]2CC[C@]2(C)C(=O)CC[C@@H]12 | inactive
CCCCCCCCCCCCn1cc[n+](C)c1 | inactive
CCCC[n+]1ccc(C)cc1 | inactive
OCCOc1ccccc1 | inactive

From PubChem BioAssay (Tox21)
